# This is a sample that favours compounds with a hit; in the whole collection about 21% have one here.
# Pf growth 48h: inhibits P. falciparum growth in the first generation, 48 h; P. falciparum luciferase growth in erythrocytes, 48 h; Potency, µM (titrated, usually from 28.7 µM), inactives show at the top dose activity change, negative = inhibition, actives largely listed as inhibitors; 5.9% of 310,000 active; AID 504832; active = well fitted inhibition curve with a large enough effect; inconclusive = small, poorly fitted or top-dose-only effect, or another doubt; inactive = no such curve, though single readings can be large or run the other way; note: potency is the fitted concentration of half-maximal effect; % is set by controls: 0 for no effect and ±100 for the full control effect
#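 A one-generation exposure of luciferase-tagged malaria parasites in RPMI 1640/Albumax erythrocyte culture, 37 C and 5% CO2. Inhibition is inferred from decreased luminescence after adding detection reagent.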
# Pf growth 96h: P. falciparum growth inhibition at 96 hours. AID 504834. Potency, µM (top dose mostly 28.7 µM), for inactives: at the top dose activity change, negative = inhibition, actives largely listed as inhibitors. 6.9% of 320,000 active. P. falciparum luciferase reporter growth, 96 h; active = well fitted inhibition curve with a large enough effect; inconclusive = small, poorly fitted or top-dose-only effect, or another doubt; inactive = no such curve, though single readings can be large or run the other way; note: potency is the fitted concentration of half-maximal effect; % is set by controls: 0 for no effect and ±100 for the full control effect
#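 Parasite growth measured via integrated firefly luciferase reporter in P. falciparum. Infected erythrocytes at 2% hematocrit, 0.05% parasitemia final were treated 96 hours at 37 C under 5% CO2, and luminescence was read.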
# Cycloheximide cs: affects cycloheximide protein synthesis inhibition readout, counter-screen. 12% of 300,000 active. max response, %. cell reporter, cycloheximide protein synthesis inhibition counterscreen. AID 2314; in the data active = max response mostly above about 13%, no sharp cut-off; inactive = mostly below about 14%; note: read at 38.3 µM for the half of the compounds with a filed dose; 0% is about no effect
# SARS PLP yeast: blocks SARS-CoV papain-like protease in a yeast assay | S. cerevisiae expressing SARS-CoV PLpro, growth rescue | Potency, µM (highest dose often 32.9 µM), for inactives: top-dose activity, positive = growth rescue, actives largely listed as activators | 0.19% of 330,000 active | AID 485353; note: potency is the fitted concentration of half-maximal effect; 0% is about no effect; nearly all actives have a fitted effect of over 55% in size
# Shiga toxin inh: Shiga toxin inhibition. Vero cells, Shiga toxin protein synthesis inhibition reporter. inhibition, % at 38.7 µM. 9.2% of 290,000 active. AID 2315; in the data active = inhibition mostly above about 28%, no sharp cut-off; inactive = mostly below about 43%; note: 0% is about no effect
# NS1 function inh: influenza NS1 inhibition. 0.4% of 270,000 active. Potency, µM (top dose mostly 46.1 µM), for the others: at the top dose activity, positive = more growth; note: potency is the fitted concentration of half-maximal effect; actives are rising curves; nearly all actives have a fitted effect of over 50% in size
#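 S. cerevisiae expressing influenza A NS1, grown in glucose, washed, then diluted 1:100 into pH 6.0 -URA galactose medium with 23 nl compound. Growth recovery read as OD600; NS1-free strain serves as control.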
# * = called active by the depositor; i = inactive; ? = inconclusive; / = no result given; [ ] = another dose, or the depositor's remark. Unless noted, calls come from the whole dose curve.
SMILES,Pf growth 48h,Pf growth 96h,Cycloheximide cs,SARS PLP yeast,Shiga toxin inh,NS1 function inh
COCCN(C(=O)COC(=O)c1ccc(C)s1)c1c(N)n(Cc2ccccc2)c(=O)[nH]c1=O,-0.8%,15.7%,/,?,/,/
COc1cccc(C(C(=O)NCc2ccco2)N(C(=O)Cn2nnc3ccccc32)C2CC2)c1OC (stereo unspecified),?,?,-1.3,2.6%,11.4,-1.1%
COc1ccc(NC(=O)c2ccc3[nH]c(C)c(C)c3c2)c(OC)c1,-15.9%,-10.8%,13.7,-2.8%,51.3,0.3%
Cc1[nH]n(-c2ccccc2)c(=O)c1C=NCc1ccco1,75.3%,11.8%,41.2*,-0.2%,97.8*,-3.8%
O=C(NCCc1ccccc1)c1c(F)c(F)c(F)c(F)c1F,-16.8%,-0.6%,11.3,-3.7%,32.5*,2.9%
Cc1nn(-c2ccccc2)c(Cl)c1/C=N/NC(=O)CNc1n[nH]c(=O)[nH]c1=O,-7.9%,6.9%,12.4,1.2%,0.5,/
O=C(NCCN=C1NS(=O)(=O)c2ccccc21)c1ccncc1,/,5.1%,-2.6,-5.2%,-10.5,-2.3%
Cn1c(=O)c2c(Nc3ccc(F)cc3)cc(=O)n(-c3ccccc3)c2n(C)c1=O,2.33µM*,?,-1.4,-0.3%,18.2,4.4%
NCCCNCCCCNCCCNC(=O)Cc1ccc(O)cc1,/,/,16.9,/,i,/
CCN1CCS/C1=C\C=C\C1=[N+](CC)CCS1,0.928µM*,62.8%,-2.5,-11.3%,10.7,/
CCCc1[nH]n(-c2nc3ccccc3s2)c(=O)c1C=NCC1CCCO1 (stereo unspecified),?,/,24.4*,4.0%,6.6,-32.8%
CC1CN(Cc2ccc(C#N)cc2Cl)CC(C)O1 (stereo unspecified),5.7%,0.0%,10.6,?,19.7,-1.9%
Cc1ccc(N2CC(C(=O)O)CC2=O)cc1 (stereo unspecified),46.4%,4.1%,1.2,0.9%,-7.1,1.1%
CN(C)S(=O)(=O)NCCNc1ccc(C(F)(F)F)cc1[N+](=O)[O-],14.5%,?,12.1*,0.1%,9.4,4.5%
COCc1cc(C)nc(SCC(=O)Nc2ccccc2C)c1C#N,-10.7%,?,1.7,0.7%,-4.1,-6.6%
Cc1ccc(/C=N/NC(=O)c2nnn(-c3nonc3N)c2CSc2ccc(Cl)cc2)o1,3.6%,5.2%,-1.1,-0.3%,-3.6,1.7%
COC(=O)C1=C(c2ccc(OCc3ccccc3)cc2)C[C@@H]2CC[C@H]1N2C(=O)NCc1ccc(N(C)C)cc1,?,9.28µM*,/,-6.7%,/,/
CCOC(=O)C1CCN(C(=O)COC(=O)CSc2ccccc2C)CC1,/,/,/,18.9%,/,/
Cc1sc2c(c1C)C(=O)NC(c1cccc(O)c1)N2 (stereo unspecified),36.5%,?,26.9*,-3.7%,35.4,-19.8%
C(=Nc1ccc(N2CCOCC2)cc1)c1c[nH]c2ccccc12,61.1%,-14.0%,41.9*,-1.1%,89.0*,25.4%
O=S(=O)(c1ccc(O)cc1)c1ccc(O)cc1,20.2%,?,-2.9,-0.5%,-4.0,4.7%
COc1ccc(C(=O)OCC(=O)c2ccc(Br)s2)c(OC)c1,54.7%,49.1%,/,-0.5%,/,/
O=C(NCCc1nc2ccccc2[nH]1)c1ccc(F)cc1,11.1%,/,10.5,1.2%,1.1,0.3%
O=C(Nc1ccccc1)c1ccn[nH]1,337.3%,?,38.4*,-5.3%,94.4*,-7.4%
COc1ccccc1C(CNc1nc(C(F)(F)F)nc2ccccc12)N(C)C (stereo unspecified),?,?,-4.3,1.5%,-6.5,-8.7%
SMILES,Pf growth 48h,Pf growth 96h,Cycloheximide cs,SARS PLP yeast,Shiga toxin inh,NS1 function inh
COc1cc2ccccc2cc1C(=O)Nc1ccc(Br)cn1,-30.6%,?,25.0*,3.3%,86.3,3.9%
CCn1nnnc1SCC(=O)Nc1cc(OC)cc(OC)c1,?,/,5.8,1.8%,-0.7,2.1%
O=C(CSc1nnc(-c2ccccn2)o1)Nc1ccccc1F,133.6%,?,25.5*,-11.8%,73.5*,6.9%
CCOC(=O)C1CCN(C(=O)c2ccc3c(c2)NC(=O)/C(=C/c2ccccc2)S3)CC1,?,?,-3.5,-5.5%,3.9,18.7%
COC(=O)c1ccccc1NC(=O)COC(=O)[C@H](C)NC(N)=O,?,?,8.6,-0.6%,14.3,1.1%
Cc1ccc(N(CN2CCCC2=O)C(=O)c2ccc(C)c(C)c2)cc1,3.2%,?,16.5*,-0.3%,23.1,-2.3%
CCN(Cc1ccccc1)C(=O)CSc1nc(C)cc(C)c1C#N,?,10.4µM*,-5.3,-18.2%,-13.6,-61.4%
Cc1nnc(SC(C)C(=O)N2CCc3ccccc32)s1 (stereo unspecified),5.6%,/,-0.3,-4.0%,-6.5,-47.7%
O=C(O)c1cccc(-n2c(/C=C/c3ccccc3)nc3ccccc3c2=O)c1,-21.1%[0.00184 µM],-26.4%,2.7,-1.4%,-10.3,13.2%
C/C(=N\Nc1ncc(Br)cn1)c1cccc([N+](=O)[O-])c1,36.7%,-9.2%,26.4*,-9.3%,89.8,-32.7%
Cc1cc(C(F)(F)F)c(C#N)c(SCC(=O)NC(C)(C)C)n1,-13.6%,?,-2.0,5.8%,-8.4,8.6%
COc1ccccc1CNC(=O)COC(=O)C1CCN(c2ccc(C(F)(F)F)cn2)CC1,10.9%,43.5%,/,-8.0%,/,/
O=C(Nc1ccccc1)OC1CC2CC1C1CCCC21 (stereo unspecified),142.9%,34.5%,51.5*,-4.6%,93.8*,-73.1%
CCCCc1nc2cc(C(=O)N3CCN(c4nc(C)cnc4C)CC3)ccc2o1,-27.0%,1.2%,47.4*,-2.0%,70.5*,-18.6%
Cc1ccc(C(=O)N2CCCC(c3nc4c(nnn4Cc4ccccc4)c(=O)[nH]3)C2)cc1 (stereo unspecified),10.4µM*,/,2.5,2.9%,-6.2,5.5%
Cn1cnc(S(=O)(=O)N2CCN(C(c3ccccc3)c3ccccc3)CC2)c1,?,-9.7%,-5.3,4.4%,-4.4,-14.1%
COCc1cccc(C(=O)NC(c2ccccc2)c2ccccc2)c1,-21.4%,?,-0.8,-1.0%,-5.0,3.4%
O=C(CCN1CCOCC1)Nc1cc(C(=O)Nc2ccc(Cl)cc2)ccc1N1CC2CC(C1)c1cccc(=O)n1C2 (stereo unspecified),11.7µM*,?,1.9,-1.5%,-4.7,-19.2%
CC(=O)c1cccc(OCCCOc2cccc3cccnc23)c1,-0.3%,?,18.6*,-4.2%,20.3,-36.1%
CCOC(=O)C1CCN(S(=O)(=O)c2ccc(OC)c(Cl)c2)CC1,-0.7%,?,0.5,-0.5%,-6.0,-5.5%
Cc1cc(/C=N/Nc2ccc([N+](=O)[O-])cn2)c(C)n1-c1ccccc1,?,/,27.1*,-9.1%,77.5*,6.3%
COc1cccc(-n2cc(-c3ccc(F)cc3)[nH]c2=S)c1,-23.5%,-57.6%,37.5*,-1.5%,85.6*,-11.7%
Cc1onc(-c2c(Cl)cccc2Cl)c1/C(N)=N/OC(=O)N(C)C,?,?,-1.8,0.5%,-12.5,1.5%

# Screens as filed in PubChem BioAssay.
